Assay outcomes: PubChem BioAssay, National Center for Advancing Translational Sciences (NCATS)
The sample as a whole holds a higher share of hits than the screen did.
Lassa entry inh – Lassa virus entry inhibition | Lassa virus pseudotype entry inhibition, cell reporter | Potency, µM (highest dose often 37.9 µM), actives largely listed as inhibitors | actives 1.2% (n = 300,000) | AID 540256; calls by dose curve; tested in HEK293 cells; also: nearly all actives have a fitted effect of over 50% in size
AMA1-RON2 inh – AMA1-RON2 (P. falciparum) interaction inhibition; AlphaScreen AMA1-biotinylated RON2 peptide binding; Potency, µM (series often up to 58.2 µM), most hits filed as inhibitors; actives 0.2% (n = 360,000); AID 720542; active = well fitted inhibition curve with a large enough effect; inconclusive = small, poorly fitted or top-dose-only effect; inactive = no such curve, though single readings can be large or run the other way; also: nearly all actives have a fitted effect of over 45% in size
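AMA1 (3D7) with his tag at 25 nM final met compounds first, then biotinylated RON2 peptide at 25 nM; detection used donor plus acceptor beads, 10 µg/mL apiece, read by AlphaScreen after 30 min at room temperature.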
Marburg entry inh – blocks Marburg virus binding to or entry into cells. Marburg virus pseudotyped entry inhibition, cell reporter. actives 1.8% (n = 300,000). Potency, µM (top dose mostly 37.8 µM), actives largely listed as inhibitors; calls by dose curve; tested in HEK293 cells
CHX counter – counter-screen for Shiga toxin inhibitors: cycloheximide protein synthesis inhibition. cell reporter, cycloheximide protein synthesis inhibition counterscreen. max response, %. actives 12% (n = 300,000). AID 2314; in the data active = max response mostly above about 13%, no sharp cut-off; inactive = mostly below about 14%; also: read at 38.3 µM for the half of the compounds with a filed dose
Shiga toxin inh – Shiga toxin inhibition; Vero cells, Shiga toxin protein synthesis inhibition reporter; inhibition, % at 38.7 µM; actives 9.2% (n = 290,000); in the data active = inhibition mostly above about 28%, no sharp cut-off; inactive = mostly below about 43%
Numbers stand for hits; 0 = inactive; ? = inconclusive; - = no result given; + = active, no number; ! = a repeat was not active; [ ] = another dose, or the depositor's remark.

SMILES	Lassa entry inh	AMA1-RON2 inh	Marburg entry inh	CHX counter	Shiga toxin inh
CNc1ccc(C(=O)Oc2cc(O/N=[N+](\[O-])N(C)C)c([N+](=O)[O-])cc2[N+](=O)[O-])cc1	-	-	-	40	73
Cc1cc2c(s1)c1cnn(Cc3ccc(F)cc3)c(=O)c1n2C	-	-	-	0	0
CN(Cc1cccs1)C(=O)CCc1c[nH]c2ccccc12	0	0	0	15.6	0
O=c1oc2ccc(Cl)cc2nc1/C=C(\O)c1cccs1	?	0	?	61.5	56.4
Cc1cnc(NC(=O)c2cccs2)s1	?	0	?	29	67
Cc1cc(C)nc(SCc2ccc(C(=O)NNC(=O)Nc3cccc(Cl)c3)cc2)n1	11µM	0[11.6 µM]	?	0	0
O=C(NCc1ccco1)Nc1ccc(Br)cc1	0	0	?	0	66
COc1ccc(-c2cc3cc(OC)c(OC)cc3c(C)n2)cc1	0	0	0	34	75
Fc1ccccc1-c1nc(-c2ccc(Br)o2)no1	-	0	-	57	85
O=C(CN1CCN(c2ccccc2)CC1)Nc1ccc(OCc2ccccc2)cc1	?	0	?	0	0
Cn1c(CNc2ccc(Cl)cc2)nc2ccccc21	?	0	0	31	110
Cc1nc(S(=O)(=O)N2CCN(c3ccc(Cl)cc3)CC2)cn1C	0	-	-	-	-
Cc1n[nH]c(C)c1NC(=O)CSc1nnnn1-c1cccc(F)c1	-	0	-	-	-
COc1ccc(-c2nc(-c3ccncc3)no2)c(OC)c1	-	0	-	61	110
O=C(c1cc(-c2ccco2)on1)N1CCN(c2ccccc2)CC1	-	0	-	0	0
Oc1nc(Nc2cccc(Cl)c2)sc1/C=C1\C=Nc2ccccc21	?	0	?	0	0
c1ccc(-c2nnc(-c3ccco3)o2)cc1	0	0	0	43	115
O=[N+]([O-])c1cccc(/C=N/Nc2nccnc2Cl)c1	0	0	0	42.1	76.7
Cc1c(C=O)c2ccccn2c1C(=O)c1cccs1	0	0	0	0	0
COc1ccccc1NC1=C(Cl)C(=O)N(C2CCCCC2)C1=O	0	?	?	0	0
Cc1ccc2c(CC(=O)Nc3c(C(=O)Nc4cccc(Cl)c4)oc4ccccc34)coc2c1C	0	-	0	-	-
CCC(=O)Nc1ccc(C(=O)COC(=O)c2sc(C)nc2C)cc1	?	0	0	-	-
COc1cccc(-c2ccc(SCC(=O)NCCc3ccccc3)nn2)c1	0	0	0	0	0
COC(=O)c1cc(COc2ccc3c4c(c(=O)oc3c2)CCC4)c(C)o1	-	-	0	0	0
Cc1ccc(NC(=O)c2cc(S(=O)(=O)N3CCOCC3)ccc2F)c(C)c1	0	0	0	23	0
SMILES	Lassa entry inh	AMA1-RON2 inh	Marburg entry inh	CHX counter	Shiga toxin inh
CSc1nc(-c2ccco2)nn1C(=O)c1ccco1	0	0	0	0	0
CC1CCN(C(=O)/C=C/c2ccc(C(C)(C)C)cc2)CC1	?	0	0	39.1	21.0
O=C(Nc1sc2c(c1C(=O)NCCO)CCCC2)c1ccco1	0	0	0	0	0
CCCOC(=O)c1ccc(NC(=O)C2CCCO2)cc1 (stereo not given)	0	0	0	39	66
CC(C)(C)NC(=O)COc1ccc(-c2ccccc2)cc1	?	0	0	29.9	86.3
Cc1nc(NCC2CC2)c2nnn(Cc3ccccc3)c2n1	0	0	?	0	0
CCCc1c(O)c2ccccc2[nH]c1=O	0	0	0	0	0
COc1cccc(-c2nnc3sc(-c4ccco4)nn23)c1	?	0	?	39.2	0
O=C(C1CCN(c2ccc(N3CCOCC3)nn2)CC1)N1CCN(c2ccc(F)cc2)CC1	0	0	0	0	71
COc1cc(NC(=O)CCn2c(-c3ccccc3)cc(C(C)=O)c2C)cc(OC)c1	0	-	-	-	-
Cc1ccc(C(CNC(=O)c2ccco2)N2CCN(C)CC2)cc1 (stereo not given)	0	0	0	-	-
O=C(Nc1nc(-c2ccc(S(=O)(=O)N3CCCCCC3)cc2)cs1)c1ccccc1	?	0	0	0	0
Cc1cc(C)cc(NC(=O)CSc2nnc(-c3cc(C)[nH]n3)n2N)c1	0	0	?	0	0
Cc1cc(Cl)ccc1NC(=O)CN1C(=O)COc2ccc(S(=O)(=O)Nc3ccccc3)cc21	0	-	-	-	-
CCOC(=O)c1sc(=N)n(-c2ccc(OC)cc2)c1C	?	0	0	28	0
CCCC(=O)n1nc(-c2ccco2)nc1SCc1ccccc1	0	0	0	42.9	+
CC(C)[C@H]1C(=O)Nc2ccccc2N1C(=O)N[C@@H](Cc1ccccc1)C(=O)N[C@H](C(=O)O)c1ccccc1	-	0	-	0	0
CCOC(=O)N1CCC(N(CCN(C)C)C(=S)Nc2cc(C)cc(C)c2)CC1	0	0	?	0	0
CCOc1ccc(S(=O)(=O)NC(C)(C)C)cc1-c1nc2c(C(C)(C)C)nn(C)c2c(=O)[nH]1	21µM	0	?	0	0
COc1ccc(C2c3cc(OC)c(OC)cc3CC(=O)N2c2ccc(C)cc2)cc1 (stereo not given)	?	-	0	-	-
N#CCC(=O)Nc1ccc(C(=O)OCC(=O)NC2CCCc3ccccc32)cc1 (stereo not given)	0	0[11.6 µM]	?	-	-
C(=N\NCc1ccccc1)/c1ccc2nccnc2c1	-	0	-	37	64
CNC(=O)CSc1nc(SC)ns1	0	0	0	0	0
Fc1ccc(C2=CC(c3ccco3)n3ncnc3N2)cc1 (stereo not given)	0	0	0	0	0
CCN(CC)C(=O)Oc1ccc2c(=O)c(-c3ccc(OC)cc3)c(C)oc2c1	0	0	0	0	0
SMILES	Lassa entry inh	AMA1-RON2 inh	Marburg entry inh	CHX counter	Shiga toxin inh
CC(=O)N1CCN(c2ccc(NCc3ccc(F)cc3)cc2)CC1	-	0	-	0	0
COc1cccc(NC(=O)c2ncc(Cl)c(Cl)c2Cl)c1	?	0	0	32	63
CCCOc1ccc(C2c3c(-c4ccccc4O)n[nH]c3C(=O)N2Cc2ccncc2)cc1OCC (stereo not given)	?	-	0	-	-
C[C@H]1CN([C@@H](C)CO)C(=O)CCCn2nncc2CO[C@@H]1CN(C)C(=O)c1ccncc1	-	0	-	-	-
Cc1ccc(OCC(=O)Nc2ccc(F)cc2)cc1C	0	0	0	39	46
Cc1ccc(Cl)cc1N1CCN(C(=O)c2cc3c(=O)[nH]c4ccccc4c3n2C)CC1	?	0	5.6µM!	0	0
COc1cccc2c(=O)ccoc12	0	0	0	12	0
CSc1nc(-c2ccccc2)nn1C(=O)c1ccc(C)cc1	?	0	0	15.5	0
Cn1c(=O)c2c([nH]c(=S)n2Cc2ccc(Cl)cc2)n(C)c1=O	0	0	0	0	0
CCn1cc([N+](=O)[O-])c(C(=O)N2N=C(c3ccc4ccccc4c3)CC2c2ccccc2O)n1 (stereo not given)	0	?	?	34.1	27.4
CCCCCN1N=C(C)CC1=O	2µM	0	0	0	0
CCc1ccc(NC(=O)NCc2ccccn2)cc1	-	0	-	43	46
